LGR2 inh = Drosophila LGR2 receptor signaling inhibition; 0.35% of 380,000 active; inhibition, % at 9.99 µM; HEK293 LGR2, CRE-luciferase, bursicon-stimulated, 4 h;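 active means drop in luminescence signal, shown as inhibition above about 50% in the replicate tests, limit read from the data, passing the limit was not always enough; inconclusive means probably only some replicates passing the limit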;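 further: agonist challenge used bursicon conditioned medium at about half maximal strength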
TROY signal inh = TROY signaling inhibition. 0.98% of 360,000 active. inhibition, % at 10 µM. Q293 LMP1-TROYcd NF-kB luciferase reporter, 4 h. AID 1347056;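 active means compounds whose plate-normalised and pattern-corrected inhibition of the luciferase reporter signal at the single screening dose is 50% or more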
TWEAK-Fn14 inh = TWEAK-Fn14 signaling inhibition. 2% of 360,000 active. TWEAK-stimulated Fn14 reporter cells, luciferase luminescence, 8 h. inhibition, % at 10 µM; in the data active means inhibition above about 50%
EWS-Fli block = inhibitors of EWS/Fli oncoprotein transcriptional activity; A673 NR0B1-luciferase reporter, viability-normalised; inhibition, % at 12.6 µM; 0.67% of 350,000 active;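 active means mean inhibition of at least 50% after viability correction, with every replicate also passing that limit; inconclusive means mean reaches 50% but only one of two replicates passes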;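 further: firefly luciferase signal divided by Alamar Blue viability fluorescence both relative to DMSO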
LMP1 NFkB inh = Epstein-Barr LMP1 NF-kappaB reporter inhibition; AID 504558; LMP1-induced NF-kappaB luciferase reporter cells, luminescence; 0.69% of 350,000 active; inhibition, % at 12.5 µM; in the data active means inhibition above about 41%; inconclusive means no clear call, values can overlap the other calls;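 further: 0% = neutral control wells and 100% = reference inhibitor control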
* hit, by the source's call; ? = inconclusive; / = no result given. This is a sample that favours compounds with a hit; in the whole collection about 2.6% have one here.

SMILES | LGR2 inh | TROY signal inh | TWEAK-Fn14 inh | EWS-Fli block | LMP1 NFkB inh
CC(=O)c1c(C)[nH]c(C(=O)O)c1C | 17 | 11 | 13 | 15 | -10
C[C@H]1COc2cc(N3CCOCC3)ccc2S(=O)(=O)N1 | 4 | / | / | -4 | /
Cc1ccc(NS(=O)(=O)c2ccc(NC(=O)CN(c3cc([N+](=O)[O-])ccc3C)S(C)(=O)=O)cc2)c(C)c1 | 17 | 39 | 62* | -2 | -71
COc1ccc(S(=O)(=O)N(C(=O)c2ccncc2)c2ccc3oc4c(c3c2)CCCC4)cc1 | 18 | 44 | 51* | 5 | -2
C[C@H](CO)N1C[C@H](C)[C@H](CN(C)C(=O)CN(C)C)Oc2ncc(C#CC3(O)CCCC3)cc2C1=O | 5 | / | / | -14 | /
CCc1ccc2c(c1)C(=O)CCC2 | -18 | -7 | 19 | 0 | 22
CC(=O)N(C)C[C@@H]1Oc2cc(-c3cccc(C#N)c3)ccc2S(=O)(=O)N([C@H](C)CO)C[C@H]1C | -4 | / | / | -11 | /
CCCCCCc1cc2cc(C(=O)Nc3ccccc3)c(=O)oc2cc1O | 41 | 50* | 69* | / | -1
CC(NC(=O)CNC(=O)OCc1ccccc1)C(=O)N1CC(O)CC1C(=O)OCc1ccccc1 (configuration not stated) | / | 14 | 0 | / | 65*
C=C1C(=O)[C@]23C[C@H]1CC[C@H]2[C@]1(C)[C@@H](OC(C)=O)CC[C@@](C)(C(=O)OC)[C@H]1C[C@@H]3OC(C)=O | 29 | 24 | 85* | 61* | /
COc1cccc(CN2[C@@H](CO)[C@H](c3ccccc3)C23CN(C(=O)C2CCOCC2)C3)c1 | 5 | / | / | 3 | /
COc1ccc2c(c1)[nH]c1c(N3CCSCC3)ncnc12 | / | 63* | 48 | -1 | 2
C[C@@H]1CN([C@H](C)CO)C(=O)c2cc(N(C)C)ccc2O[C@@H](C)CCCCO[C@@H]1CN(C)C(=O)NC1CCCCC1 | -1 | / | / | 0 | /
COc1ccc(/C=N/Nc2ncnc3sc4c(c23)CCCC4)cc1OC | 14 | 82* | 90* | / | 14
S=C1SCN(Cc2ccccc2)CN1Cc1ccco1 | -2 | -4 | 10 | 1 | 42*
O=C(NCCO)c1cccc(Nc2nc(-c3ccccc3)c3cc(Cl)ccc3n2)c1 | / | 22 | 51* | / | 11
COc1ccc(NC(=O)C(=O)NCC2CCCN2S(=O)(=O)c2ccc(C)cc2)cc1 (configuration not stated) | -11 | 36 | -9 | 56* | 5
CCOC(=O)c1c(N)c2cc([N+](=O)[O-])ccc2n1C | -20 | -19 | -41 | 5 | 0
Cc1cc(C)nc(S/C=C/C(=O)c2ccccc2F)n1 | / | 70* | 93* | 17 | -43
O=C(NCCc1cccc(Cl)c1)c1ccc(OC2CCN(Cc3ccccn3)CC2)cc1 | 10 | 73* | 82* | 40 | /
C[C@@H]1CCCCO[C@H](CN(C)CC2CCCCC2)[C@@H](C)CN([C@H](C)CO)C(=O)c2cc(NC(=O)Nc3ccc(C(F)(F)F)cc3)ccc2O1 | 0 | / | / | -1 | /
CN1C(=O)c2cc(NC(=O)c3ccccc3F)ccc2OC[C@H]2O[C@@H](CC(=O)NCc3ccc4c(c3)OCO4)CC[C@@H]21 | -13 | / | / | -2 | /
CCCNC(=O)N1CC2(CN(C(=O)c3ccncc3)C2)c2c([nH]c3cc(OC)ccc23)[C@H]1CO | 11 | / | / | -6 | /
O=C(Nc1ccc(NC(=O)C2CCCCC2)cn1)c1ccco1 | / | 30 | 75* | / | 37
FC(F)(F)c1nc2ccccc2n2c(-c3ccc(Cl)cc3)nnc12 | / | -71 | 15 | / | 53*
SMILES | LGR2 inh | TROY signal inh | TWEAK-Fn14 inh | EWS-Fli block | LMP1 NFkB inh
C[C@H]1CCCCO[C@H](CN(C)C(=O)Nc2ccccc2)[C@@H](C)CN([C@@H](C)CO)C(=O)c2cc(NC(=O)C3CCCCC3)ccc2O1 | 17 | / | / | -3 | /
Cc1noc(NS(=O)(=O)c2ccc(N/C=C/C(=O)c3ccc(F)cc3)cc2)c1C | 7 | 10 | 57* | -37 | 10
CCOc1ccc(N=Cc2c(O)c3ccccc3oc2=O)cc1 | -41 | 29 | 5 | / | 0
CNS(=O)(=O)c1cccc(C(=O)OCC(=O)c2cc(C)n(CC3CCCO3)c2C)c1 (configuration not stated) | -41 | 47 | 37 | -48 | 25
CO[C@@H]1CN(C)C(=O)c2ccc(NC(=O)c3cnccn3)cc2OC[C@@H](C)N(C(=O)c2cnccn2)C[C@H]1C | 9 | / | / | 1 | /
COc1cc(-c2c(-c3cc(OC)c(OC)c(OC)c3)noc2C)ccc1F | -28 | / | / | 66* | /
COc1ccccc1-c1cc(C(F)(F)F)nc(S(=O)(=O)CCCC(=O)NCc2ccc(F)cc2)n1 | 23 | 84* | 99* | -7 | 14
CNc1nc(N)c([N+](=O)[O-])c(NC2CCCCC2)n1 | -14 | 8 | 18 | -5 | -10
Cc1ccc(-c2nsc3c(N4CCC(C(N)=O)CC4)ncnc23)cc1 | / | 45 | 59* | / | 7
CC(=O)c1ccc(-c2cnc3c(NC=O)cc(-c4ccccc4Oc4ccccc4)cn23)cc1 | -3 | 14 | 59* | 33 | /
